GCN5L2 inh: blocks human GCN5L2 histone acetyltransferase. Q92830. hit rate 0.21% among 390,000. Potency, µM (top dose mostly 58.9 µM), inactives show top-dose activity change, negative = inhibition, usual class: inhibitors. GCN5L2 HAT assay, ThioGlo1 CoA-SH fluorescence. AID 504327
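qHTS, 1536-well. 20nM enzyme, pH 7.5 HEPES/EDTA/Tween-20 buffer; 15 min compound preinc., RT. Start: 75uM H3(1-25), 70uM AcCoA, 50uM ThioGlo1. Read Ex340/Em540 at t=0 (autofluorescence flag) and t=20 min.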
VDR inh: blocks the human vitamin D receptor; VDR-SRC2-3 peptide fluorescence polarization, 2 h; Potency, µM, for the others: max response, negative = inhibition, most hits filed as inhibitors; hit rate 0.93% among 400,000; AID 504847
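Signal is fluorescence polarization, reporting how far test compounds block the interaction of VDR with the SRC2-3 coregulator peptide after a 2 h room-temperature incubation.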
12-LOX inh: blocks human arachidonate 12S-lipoxygenase. purified 12hLO, xylenol orange hydroperoxide absorbance. AID 1671190. hit rate 1.1% among 580,000. Potency, µM (titrated, usually from 108 µM), for the others: at the top dose activity change, negative = inhibition, most hits filed as inhibitors. P18054
Target sequence (P18054 whole entry, looked up): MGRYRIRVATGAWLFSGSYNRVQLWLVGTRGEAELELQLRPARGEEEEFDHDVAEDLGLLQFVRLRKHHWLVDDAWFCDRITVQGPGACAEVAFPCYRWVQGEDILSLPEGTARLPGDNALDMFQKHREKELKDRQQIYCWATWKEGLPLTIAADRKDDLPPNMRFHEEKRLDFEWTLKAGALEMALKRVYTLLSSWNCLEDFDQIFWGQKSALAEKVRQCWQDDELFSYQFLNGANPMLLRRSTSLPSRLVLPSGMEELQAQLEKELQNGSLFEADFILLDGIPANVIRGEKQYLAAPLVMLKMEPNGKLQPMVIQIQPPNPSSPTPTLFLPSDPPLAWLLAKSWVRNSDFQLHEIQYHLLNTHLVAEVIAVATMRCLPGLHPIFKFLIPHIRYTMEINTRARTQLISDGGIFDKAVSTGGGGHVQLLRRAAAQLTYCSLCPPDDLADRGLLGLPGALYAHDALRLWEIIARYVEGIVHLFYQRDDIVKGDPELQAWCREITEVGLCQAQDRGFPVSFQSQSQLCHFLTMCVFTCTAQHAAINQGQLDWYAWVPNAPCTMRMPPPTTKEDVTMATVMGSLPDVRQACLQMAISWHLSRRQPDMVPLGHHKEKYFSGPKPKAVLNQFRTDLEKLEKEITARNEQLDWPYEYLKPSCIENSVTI
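Purified human 12hLO at 150 nM in 25 mM Hepes, 0.01% Triton X-100, pH 7.0, preincubated 15 min at room temperature with compound. Reaction started with 40 uM arachidonic acid, 30 min at room temperature. Hydroperoxide measured by Fe-xylenol orange, 573/405 nm absorbance ratio.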
PLK1 PBD block: inhibitors of human PLK1 polo-box domain binding; P53350; Plk1 PBD binding of FITC phosphopeptide, fluorescence polarization; Potency, µM, for the others: max response, negative = inhibition, hits mostly inhibitors; hit rate 2.8% among 360,000; further: series mostly up to about 57 µM; nearly all actives have a fitted effect of over 65% in size
The depositor's hits bear a star; i = inactive; u = inconclusive; x = not tested or not shown; [ ] = another dose, or the depositor's remark. An excerpt weighted towards active compounds, which were near 3% of everything screened. The call rests on the fitted dose curve; in most records, active means well fitted curve in the direction sought with a large enough effect; inconclusive means small, poorly fitted or top-dose-only effect, or another doubt; inactive means no such curve, though single readings can be large; an effect the other way counts as inactive or inconclusive. On the % scale 0 is the no-effect control and ±100 the full control effect; potency means the concentration at half of the fitted maximal effect.

SMILES	GCN5L2 inh	VDR inh	12-LOX inh	PLK1 PBD block
Cc1ccc(S(=O)(=O)Oc2ccccc2C=C2C(=O)NC(=O)NC2=O)cc1	x	x	u	4.74µM*
COCc1cc(C)c(C#N)c(=S)[nH]1	-10.2%	2.7%	x	26.7µM*
COc1ccc(/C=C2\C(=O)NC(=O)N(CCC3=CCCCC3)C2=O)c(OC)c1	u	u	u	1.68µM*
COc1cccc(CN2CCCCCCNC(=O)[C@@H]3CCC[C@@H]32)n1	x	x	281.4%	x
O=C(O)C1=NOC2CN(Cc3cncs3)CC12 (centres undefined)	x	x	12.6µM*	x
CCOC(=O)[C@]12Cc3cc(Cl)ccc3[C@H]1N(C1CCCCC1)C(=O)c1ccccc12	x	x	x	1.89µM*
c1ccc(-c2ccncc2)cc1	-0.8%	-0.9%	2.0%	-7.9%
COC(=O)C1=C(C)N[C@]2(C)C[C@H]1c1ccccc1O2	x	x	-8.7%	x
COc1ccc(C)cc1NC(=O)c1cn(C)c2ccccc12	x	x	-2.7%	x
CCN1C(=O)NC(=O)/C(=C\c2ccc(N3CCOCC3)cc2OC)C1=O	-12.7%	x	u	x
Cc1ccc(CN2CCN(CC(=O)N3CCC4(CC3)OCCO4)C2=O)cc1	-3.9%[0.501 µM]	-3.9%	0.0%	29.9µM*
C#CCOc1ccc(CCN)cc1	x	x	-19.2%	x
CCN(C1CCOCC1)C1CNC1	x	x	5.8%	x
O=[N+]([O-])NC1=NCCN1Cc1ccc(Cl)nc1	1.6%	u	3.8%	26.7µM*
O=C(c1cccs1)N1CC(CO)C2(CCNCC2)C1 (centres undefined)	x	x	35.3%	x
CN1C(=O)C(=Cc2ccc(N3CCCCCC3)o2)C(=O)N(C)C1=S	-4.5%	18.9%	-1.5%	61.6%
CN(C)CC(=O)Nc1ccc2n(c1=O)C[C@H]1C[C@@H]2CN(C(=O)c2cccnc2)C1	x	x	86.2%[176 µM]	x
COP(=S)(OC)Oc1nc(Cl)c(Cl)cc1Cl	20µM*	4.47µM*	x	x
CCC(C)N1C(=O)/C(=C/c2ccc3c(c2)CCN3CCCCl)C(=O)NC1=S (centres undefined)	2.4%	0.6%	u	0.947µM*
Cc1ccc(OC(=O)N(C)C[C@@H]2OCc3cnnn3CCCC(=O)N([C@@H](C)CO)C[C@@H]2C)cc1	x	x	-0.3%	-10.6%
CCOP(=O)(OCC)/C(=N/OC(=O)c1ccccc1C)C(N)=O	1.6%	-0.3%	-11.0%	u
N#C/C(N)=C(/N)C#N	-4.9%	8.4%	1.0%	-1.4%
CCOP(=S)(OCC)O/N=C(\C#N)c1ccccc1Cl	-17.6%	22.4µM*	x	x
COC(=O)N(c1ccccc1)P1(=S)OCCO1	-20.2%	u	-0.5%	11.9µM*
Cc1cccc(N2C(=O)NC(=O)/C(=C\c3ccc4c(c3)CCCN4Cc3ccccc3)C2=O)c1	-16.6%	u	u	u
SMILES	GCN5L2 inh	VDR inh	12-LOX inh	PLK1 PBD block
C=CCN1C(=O)NC(=O)C(Cc2ccc(OC)c(OC)c2)C1=O (centres undefined)	-0.5%	u	-5.2%	-16.5%
O=C(NCc1nnc(SCC(=O)N2CCN(c3ccccc3)CC2)o1)c1ccco1	-5.0%	-14.3%	-11.9%	26.7µM*
CCOc1ccc(C(=O)N2CCC3(CC2)NCc2ccccc2-n2ccnc23)cc1	x	x	20.2%	x
O=[N+]([O-])c1cccc(C2N3CCCN23)c1 (centres undefined)	-3.1%	1.0%	-3.0%	-5.1%
O=C1NC(=O)N(CCC2=CCCCC2)C(=O)/C1=C/c1ccc(O)cc1	-6.5%	u	u	2.67µM*
CN1CCN2C(=O)N(c3ccccc3)C[C@H]2C1	x	x	45.4%[176 µM]	x
O=[N+]([O-])c1ccc(-c2[se]c3ccccc3c2I)cc1	25.1µM*	u	x	x
CN1C(=O)[C@]23CC4=CC=C[C@H](O)[C@H]4N2C(=O)[C@@]1(CO)SS3	-11.9%	3.98µM*	x	x
CCOC(=O)N(c1ccccc1)P1(=S)OCC(C)O1 (centres undefined)	-4.9%	4.7%	-18.3%	-6.7%
CCN(CC)C(=O)c1ccc2c(c1)C1C(Cl)C(Sc3ccccc3[N+](=O)[O-])CC1C(C(=O)O)N2 (centres undefined)	12.6µM*	2.1%	x	6.7µM*
CCOC(=O)[C@]12Cc3cc(OC)ccc3[C@H]1N(C1CCCCC1)C(=O)c1ccccc12	x	x	-69.0%	2.99µM*
O=C(CCN1CC2CCC(CC2)C1)c1cccs1	x	44.7µM*	-11.5%	23.8µM*
Cc1ccc2c(c1Cl)NC(C(=O)O)C1CC(Sc3ccccc3[N+](=O)[O-])C(Cl)C21 (centres undefined)	3.4%	1.3%	x	26.7µM*
O=C1/C(=C\c2ccc(F)cc2)N2CCC1CC2	x	x	-25.9%	x
CC1CN(c2ccccc2)NC1=O (centres undefined)	11.0%	9.1%	28.2µM*	-7.1%
COP(=O)(OC)c1nc(-c2cccc3ccccc23)oc1N1CCOCC1	28.2µM*	-11.2%	u	-12.4%
CN1C(=O)C(=Cc2ccc(N(C)C)c([N+](=O)[O-])c2)C(=O)N(C)C1=O	-4.5%	x	x	x
O=C(Nc1ccc2n(c1=O)C[C@H]1C[C@@H]2CN(CC2CCCCC2)C1)C1CCCCC1	x	x	2.5%[176 µM]	x
CC1(C)OC1COc1c2occc2cc2ccc(=O)oc12 (centres undefined)	-3.2%	-1.7%	-27.3%	2.0%
CC(C)=CCOc1c2occc2cc2ccc(=O)oc12	-14.3%	u	11.1%	26.7µM*
O=C(O)COc1nc(Cl)c(Cl)cc1Cl	-14.9%	-15.9%	-10.4%[57.4 µM]	x
CCCCCNc1c(C(=O)OCC)c(=O)[nH]c2ccccc12	-3.1%	-18.1%	0.0%	26.7µM*

Screening results deposited in PubChem by National Center for Advancing Translational Sciences (NCATS).
